Most compounds without a hit are left out; they make up all but 3.8% or so of the library.
IDH1 R132H inh = human IDH1 R132H inhibition; IDH1-R132H enzyme, NADPH consumption, diaphorase/resazurin fluorescence; Potency, µM (series often up to 76.6 µM), for the others: at the highest dose activity change, negative = inhibition, usual class: inhibitors; hit rate 0.093% among 390,000; further: on the % scale 0 is the no-effect control and ±100 the full control effect; nearly all actives have a fitted effect of over 65% in size
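IDH1-R132H (0.5 ug/mL dispensed) in pH 7.5 Tris buffer was preincubated 30 min with compound, then given a substrate mix of 0.016 mM NADPH and 2 mM alpha-KG for 80 min at room temperature; remaining NADPH was read by diaphorase/resazurin fluorescence.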
A549 tox-1 = counter-screen for Nrf2 inhibitors: cytotoxicity in A549 cells; hit rate 0.16% among 390,000; Potency, µM (highest dose often 46 µM), for inactives: at the highest dose activity change, negative = cytotoxicity, usual class: inhibitors; AID 504648; A549 ARE-Fluc cells, CellTiter-Fluor viability, 18-24 h; further: on the % scale 0 is the no-effect control and ±100 the full control effect
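Cytotoxicity counterscreen: CellTiter-Fluor fluorescence was measured in A549 ARE_Fluc cells after 18-24 h of compound exposure in a concentration series. The subsequent BugLite luminescent read reports ARE-luciferase activity.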
Nrf2 inh = inhibitors of Nrf2 signaling | A549 ARE-Fluc reporter, luciferase luminescence, 18-24 h | Potency, µM (doses to about 46 µM), inactives show at the highest dose activity change, negative = inhibition, actives largely listed as inhibitors | hit rate 2.1% among 360,000; further: on the % scale 0 is the no-effect control and ±100 the full control effect; nearly all actives have a fitted effect of over 60% in size
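Nrf2 activity is the BugLite luminescence, read 15 min after reagent at room temperature, following CellTiter-Fluor cytotoxicity readout (30 min, 37C). Compound titrations were applied for 18-24 h to 5000 A549 ARE_Fluc cells/well in 5% FBS OPTI-MEM.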
ELG1 DNA repair = ELG1-dependent DNA repair inhibition; HEK293T ELG1-luciferase reporter, luminescence, 16 h; DNA damage induced by 5-fluorouridine; Potency, µM (doses to about 46.1 µM), for the others: at the top dose activity change, negative = inhibition, actives largely listed as inhibitors; hit rate 2.3% among 330,000; further: on the % scale 0 is the no-effect control and ±100 the full control effect; nearly all actives have a fitted effect of over 55% in size
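Luminescence from the luciferase reporter, measured 30 min after ONE-Glo reagent at room temperature, was the read-out. Beforehand, 2,000 cells per well were exposed for 16 hr at 37 °C to 5-fluorouridine together with compound or vehicle.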
Nrf2 ARE act = activates Nrf2 signaling | AREc32 ARE-luciferase reporter (MCF7-derived line), luminescence, 24 h | hit rate 0.31% among 410,000 | Potency, µM (series often up to 46.1 µM), for the others: at the top dose activation, usual class: activators | AID 624171; further: % of control where 0% means no effect; nearly all actives have a fitted effect of over 65% in size
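Cells of the AREc32 ARE-luciferase line are plated in OPTI-MEM containing 5% FBS and left overnight at 37 deg C. Compounds are pinned in, incubation continues 24 hr, and firefly luciferase signal is then measured.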
FLuc counter 3 = blocks purified firefly luciferase in Nrf2 counterscreen. shares compounds with Nrf2 inh. purified firefly luciferase, luminescence inhibition. Potency, µM (doses to about 57.5 µM), for the others: top-dose activity change, negative = inhibition, most hits filed as inhibitors. hit rate 4% among 1,400. AID 720522; further: on the % scale 0 is the no-effect control and ±100 the full control effect; nearly all actives have a fitted effect of over 65% in size
A549 tox-2 = A549 cytotoxicity, Nrf2 inhibitor counterscreen; shares compounds with Nrf2 inh; A549 ARE-Fluc cells, cytotoxicity counterscreen; Potency, µM (highest dose often 46.1 µM), inactives show at the top dose activity change, negative = cytotoxicity, actives largely listed as inhibitors; hit rate 2% among 1,400; AID 720523;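 further: cells exposed to compounds for 18 to 24 hours; on the % scale 0 is the no-effect control and ±100 the full control effect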
ARE-Fluc inh = Nrf2 inhibition confirmed, A549 ARE-luciferase | shares compounds with Nrf2 inh | A549 ARE-firefly luciferase reporter, luminescence | Potency, µM (doses to about 46.1 µM), inactives show at the top dose activity change, negative = inhibition, usual class: inhibitors | hit rate 74% among 1,400; further: on the % scale 0 is the no-effect control and ±100 the full control effect; nearly all actives have a fitted effect of over 65% in size
ELG1 FLuc counter = luciferase inhibition in cell-free luciferin readout for ELG1 hits; shares compounds with ELG1 DNA repair; cell-free firefly luciferase luminescence counter-screen, ViewLux; Potency, µM (top dose mostly 46.1 µM), inactives show top-dose activity change, negative = inhibition, most hits filed as inhibitors; hit rate 3% among 350; further: on the % scale 0 is the no-effect control and ±100 the full control effect
ELG1-Luc inh = confirmation of human ELG1-dependent DNA repair inhibitors; shares compounds with ELG1 DNA repair; HEK293T ELG1-luciferase levels, luminescence; cells co-treated with 5-fluorouridine; Potency, µM (titrated, usually from 46.1 µM), without a hit: at the highest dose activity change, negative = inhibition, most hits filed as inhibitors; hit rate 68% among 670; further: on the % scale 0 is the no-effect control and ±100 the full control effect; nearly all actives have a fitted effect of over 55% in size
ELG1 MMS Luc = inhibits ELG1-dependent repair under MMS stimulation in HEK293T cells; shares compounds with ELG1 DNA repair; HEK293T luciferase-tagged ELG1 level, MMS stimulated; Potency, µM (series often up to 46.1 µM), for inactives: at the highest dose activity change, negative = inhibition, hits mostly inhibitors; hit rate 53% among 670; AID 624249; further: on the % scale 0 is the no-effect control and ±100 the full control effect; nearly all actives have a fitted effect of over 60% in size
ELG1 5FU viab = confirmation of ELG1 repair inhibitors: viability with 5FU; Potency, µM (titrated, usually from 46.1 µM), for the others: at the highest dose activity change, negative = viability loss, usual class: cytotoxic; cell viability with 5-FU, ELG1-dependent repair; AID 624250; 670 tested, under 10 active; shares compounds with ELG1 DNA repair;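 further: ELG1-luc HEK293T cells cotreated with 5-fluorouridine at 10 µM final; viability measured 16 h after compound addition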
ELG1 MMS cell = confirmation of ELG1 repair inhibitors: viability with MMS; Cell viability with MMS, ELG1-dependent DNA repair; Potency, µM (titrated, usually from 46.1 µM), inactives show top-dose activity change, negative = viability loss, hits mostly cytotoxic; shares compounds with ELG1 DNA repair; AID 624251; hit rate 33% among 670;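 further: ELG1-luc HEK293T cells co-treated with 10 µM MMS; viability read 16 h after compound addition; on the % scale 0 is the no-effect control and ±100 the full control effect; nearly all actives have a fitted effect of over 60% in size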
Cell viab unstim = affects unstimulated cell viability, ELG1 hit counter-screen. Potency, µM (top dose mostly 45.9 µM), without a hit: at the top dose activity change, negative = loss of viability, hits mostly cytotoxic. cell viability counter-screen, unstimulated, luminescence. shares compounds with ELG1 DNA repair. hit rate 8% among 900;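 further: compound exposure lasted 16 hours before reading; on the % scale 0 is the no-effect control and ±100 the full control effect; nearly all actives have a fitted effect of over 55% in size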
FLuc biochem = inhibits purified firefly luciferase, counter-screen for ELG1 hits. Potency, µM (titrated, usually from 57.5 µM), without a hit: at the top dose activity, negative = inhibition, actives largely listed as inhibitors. hit rate 10% among 350. AID 624253. purified firefly luciferase, luminescence counter-screen. shares compounds with ELG1 DNA repair; further: on the % scale 0 is the no-effect control and ±100 the full control effect
* hit, by the source's call; ? = inconclusive; / = no result given; [ ] = remark or other dose. The call rests on the fitted dose curve; in most records, active means well fitted curve in the direction sought with a large enough effect; inconclusive means small, poorly fitted or top-dose-only effect, or another doubt; inactive means no such curve, though single readings can be large; an effect the other way counts as inactive or inconclusive. Potency means the concentration at half of the fitted maximal effect.

SMILES | IDH1 R132H inh | A549 tox-1 | Nrf2 inh | ELG1 DNA repair | Nrf2 ARE act | FLuc counter 3 | A549 tox-2 | ARE-Fluc inh | ELG1 FLuc counter | ELG1-Luc inh | ELG1 MMS Luc | ELG1 5FU viab | ELG1 MMS cell | Cell viab unstim | FLuc biochem
Cc1nn(-c2ccc(NC(=O)c3ccncc3)cc2)c(C)c1Cl | -6% | -7% | 3.7µM* | 4.6µM* | 0% | -11% | -5% | 7.3µM* | / | 14µM* | 2.2µM* | -16% | 1.6µM* | 16µM* | /
CC(C)Cn1c(N)c(C(=O)COC(=O)CC23CC4CC(CC(C4)C2)C3)c(=O)n(C)c1=O | 7% | ? | 2.1µM* | 3.7µM* | 0% | -28% | -12% | / | / | 2µM* | 1.1µM* | -24% | 1µM* | 16µM* | /
O=C(Nc1cc(S(=O)(=O)N2CCOCC2)ccc1N1CCCCC1)c1ccccc1 | 0% | 4% | -1% | ? | 3% | / | / | / | / | / | / | / | / | / | /
COc1cc(N(C(C)=O)c2ccc(O)c(C(=O)O)c2)c2ncccc2c1 | 16% | / | / | / | 0% | / | / | / | / | / | / | / | / | / | /
Cc1ccc(S(=O)(=O)NCc2ccc(C(=O)N3CCN(c4ccc([N+](=O)[O-])cc4)CC3)cc2)cc1 | -4% | ? | 5.2µM* | 2.3µM* | 9% | -1% | -21% | 5.8µM* | / | 7.9µM* | 1.6µM* | -8% | 1.8µM* | ? | /
COc1ccc2cc3c(N)nn(C(=O)c4ccccc4Cl)c3nc2c1 | -9% | -3% | 9.2µM* | 0.65µM* | -2% | -28% | -20% | ? | ? | 0.79µM* | 4µM* | 7% | -1% | ? | -9%
O=C(NC1CCCCCCC1)c1cc(COc2ccc3ncccc3c2)on1 | 12% | ? | 3.3µM* | 1.6µM* | 1% | -16% | 2% | 2.9µM* | -12% | 18µM* | 1.1µM* | -3% | 1.4µM* | ? | ?
O=c1c(S(=O)(=O)c2ccc(Cl)cc2)cn(Cc2ccc(F)cc2)c2ccc(F)cc12 | -8% | 9% | 6% | / | 3% | / | / | / | / | / | / | / | / | / | /
O=S(=O)(c1cccs1)N1CCN(c2ccc(O)cc2)CC1 | 6% | -8% | ? | 1.6µM* | 8% | -21% | ? | 1.8µM* | / | -1% | 25µM* | 5% | ? | ? | /
CC1CCc2nc(-c3cc4ccc(O)cc4oc3=O)sc2C1 (stereo not drawn) | / | ? | 2.3µM* | / | / | 0.038µM* | 191% | 18µM* | 53% | / | / | / | / | -1% | 0.18µM*
CCOc1cc(S(=O)(=O)NCc2ccncc2)ccc1Cl | -10% | -11% | 1µM* | ? | 0%[9.22 µM] | -1% | -1% | 1.3µM* | -1% | ? | 0.56µM* | -8% | 0.71µM* | -4% | 0%
CN(C)N=Nc1ccc(/C=C2\C=Cc3ccccc32)cc1 | / | / | / | / | / | / | / | / | / | / | / | / | / | -2% | /
Cc1cc(C(=O)Nc2ccc(Br)cn2)sc1C | 7% | -5% | ? | ? | 6% | / | / | / | / | / | / | / | / | ? | /
O=C(COc1ccccc1F)Nc1ccc(-c2nc3ccccc3s2)cc1 | -5% | 0% | 5% | / | 6% | / | / | / | 69% | / | / | / | / | -16% | ?
C[C@H](NC(=O)OC(C)(C)C)c1nnc(SCc2ccc(Cl)cc2Cl)o1 | 2% | 1% | ? | / | -1% | / | / | / | / | / | / | / | / | / | /
CC1=C(C(=O)OCc2ccc3c(c2)OCO3)C(c2ccc(F)cc2)NC(=O)N1 (stereo not drawn) | 7% | -21% | 4.1µM* | 1.3µM* | 1% | 1% | -11% | 8.2µM* | ? | 0.89µM* | 4.5µM* | -1% | ? | ? | -7%
Nc1cc[n+](CC(=O)c2ccccc2)cc1 | 0% | -11% | 8.2µM* | -11% | 0% | 3% | -13% | ? | / | / | / | / | / | / | /
CCCNc1nc2c(c(=O)n(C)c(=O)n2C)n1Cc1cccc(C)c1 | -5% | -9% | 6.5µM* | 1.3µM* | 2% | 0% | 2% | 10µM* | / | ? | 6.3µM* | 3% | 7.9µM* | -18% | /
CCCCCCC[C@@H](C/C=C/CCC(=O)N(C)C/C(=C/Cl)C/C(=C\C(=O)N1CC(OC)=CC1=O)OC)OC | -1%[38.3 µM] | ? | ? | ? | 7% | / | / | / | / | / | / | / | / | ? | /
COc1ccc(C2CC(c3c(O)cc(C)oc3=O)=NCCS2)c(OC)c1 (stereo not drawn) | 4% | ? | -1% | ? | 9% | / | / | / | / | / | / | / | / | -15% | /
O=C(NNc1ccnc2cc(Cl)ccc12)C1CCCCC1 | -4% | -17% | 3.3µM* | 0.52µM* | 1% | ? | -13% | 2.6µM* | -17% | -9% | 0.89µM* | -5% | 0.71µM* | ? | -8%

High-throughput results deposited in PubChem BioAssay by National Center for Advancing Translational Sciences (NCATS).
